Common to all, as to conditions: mRNA level, 48 h; actives raise or lower the signal
Read-out in assay [1]: adenosine kinase (ADK) gene, ADK (gene 132)
Briefly: LTEA_HepaRG_ADK: Life Technologies and Expression Analysis (LTEA) Assay for adenosine kinase (ADK) gene using HepaRG (AID 2283471). The gist of the method:
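Read-out is ADK transcript level measured by qRT-PCR and normalised to three housekeeping genes. Cells are human HepaRG, dosed for 48 h at up to 100 uM in 0.5% DMSO. Gain or loss of signal is fitted against DMSO controls.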

Read-out in assay [2]: Alpha-fetoprotein (AFP) gene, AFP (gene 174)
Briefly: LTEA_HepaRG_AFP: Life Technologies and Expression Analysis (LTEA) Assay for Alpha-fetoprotein (AFP) gene using HepaRG (AID 2283472). The essentials: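 AFP transcript measured by TaqMan qRT-PCR with three housekeeping genes for normalization, after 48 h chemical treatment of HepaRG cells (top 100 uM, half-log steps, 0.5% DMSO). Gain or loss fitted against vehicle.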

Read-out in assay [3]: BCL2L11 (gene 10018)
The assay can be described thus: LTEA_HepaRG_BCL2L11: Life Technologies and Expression Analysis (LTEA) Assay for Bcl-2 (BCL2L11) gene using HepaRG (AID 2283473). The essentials: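 Differentiated human HepaRG cells were exposed 48 h in serum-free induction medium to eight half-log concentrations up to 100 uM in 0.5% DMSO, in duplicate. BCL2L11 mRNA was quantified by TaqMan qRT-PCR, normalized to ACTB, GAPDH and POLR2A; induction or repression fitted versus DMSO.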

Read-out in assay [4]: Apolipoprotein A-V (APOA5) gene, APOA5 (gene 116519)
Briefly: LTEA_HepaRG_APOA5: Life Technologies and Expression Analysis (LTEA) Assay for Apolipoprotein A-V (APOA5) gene using HepaRG (AID 2283474). The essentials: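 Differentiated HepaRG cells in serum-free induction medium, exposed 48 h in duplicate to eight half-log concentrations topping at 100 uM (0.5% DMSO). APOA5 mRNA by Fluidigm TaqMan qRT-PCR, normalized to ACTB, GAPDH and POLR2A; bidirectional fit versus DMSO.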

Read-out in assay [5]: Apoptosis regulator Bcl-2 (Homo sapiens) (UniProt P10415)
The assay can be described thus: LTEA_HepaRG_BCL2: Life Technologies and Expression Analysis (LTEA) Assay for Bcl-2 gene using HepaRG (AID 2283475). The gist of the method:
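qRT-PCR of BCL2 transcript, normalized to three housekeeping genes (ACTB, GAPDH, POLR2A), after 48 h chemical exposure of HepaRG cells; concentrations top 100 uM with half-log dilutions, 0.5% DMSO vehicle, duplicates; changes up or down fitted relative to vehicle.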

Read-out in assay [6]: Bcl-2 (BID) gene, BID (gene 637)
The assay can be described thus: LTEA_HepaRG_BID: Life Technologies and Expression Analysis (LTEA) Assay for Bcl-2 (BID) gene using HepaRG (AID 2283476). The essentials:
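Duplicate 48 h treatments of HepaRG cells in serum-free induction medium spanned 100 uM downward in half-log steps, 0.5% DMSO. Transcript change quantified by qRT-PCR against three housekeeping genes, fitted up or down versus DMSO.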

Read-out in assay [7]: Caspase-3 (Homo sapiens) (UniProt P42574)
Briefly: LTEA_HepaRG_CASP3: Life Technologies and Expression Analysis (LTEA) Assay for cysteine-aspartic acid protease (CASP3) using HepaRG (AID 2283477). The essentials:
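Differentiated HepaRG cells, plated 48 h, were treated in duplicate in serum-free induction medium for 48 h with eight half-log concentrations up to 100 uM in 0.5% DMSO. CASP3 mRNA measured by qRT-PCR, normalized to ACTB, GAPDH, POLR2A.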

Read-out in assay [8]: Cytochrome P450 (CYP24A1), CYP24A1 (gene 1591)
The assay can be described thus: LTEA_HepaRG_CYP24A1: Life Technologies and Expression Analysis (LTEA) Assay for Cytochrome P450 (CYP24A1) using HepaRG (AID 2283478). The gist of the method:
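HepaRG cells plated 48 h, then exposed in duplicate in serum-free induction medium for 48 h to 8-point half-log series from 100 uM in 0.5% DMSO. CYP24A1 mRNA by Fluidigm qRT-PCR, normalized to ACTB, GAPDH, POLR2A; bidirectional fit versus DMSO.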

Read-out in assay [9]: Cytochrome P450 (CYP1A2), CYP1A2 (gene 1544)
The assay can be described thus: LTEA_HepaRG_CYP1A2: Life Technologies and Expression Analysis (LTEA) Assay for Cytochrome P450 (CYP1A2) using HepaRG (AID 2283479). The essentials:
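Differentiated human HepaRG cells in serum-free induction medium exposed 48 hours in duplicate to 8 half-log concentrations from 100 uM, 0.5% DMSO. CYP1A2 mRNA quantified by qRT-PCR, normalized to ACTB, GAPDH and POLR2A; bidirectional fitting versus DMSO.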

Read-out in assay [10]: cysteine-aspartic acid protease (CASP8), CASP8 (gene 841)
Briefly: LTEA_HepaRG_CASP8: Life Technologies and Expression Analysis (LTEA) Assay for cysteine-aspartic acid protease (CASP8) using HepaRG (AID 2283480). The essentials:
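qRT-PCR readout of CASP8 mRNA, normalized to three housekeeping genes, after 48 h chemical exposure of HepaRG cells; 8-point half-log series, top 100 uM, 0.5% DMSO vehicle. Bidirectional curve fitting against DMSO baseline.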

Read-out in assay [11]: Cytochrome P450 (CYP2B6), CYP2B6 (gene 1555)
The assay can be described thus: LTEA_HepaRG_CYP2B6: Life Technologies and Expression Analysis (LTEA) Assay for Cytochrome P450 (CYP2B6) using HepaRG (AID 2283481). The gist of the method: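 Differentiated human HepaRG cells in serum-free induction medium, dosed in duplicate for 48 h over 8 half-log concentrations topping at 100 uM (0.5% DMSO). CYP2B6 mRNA measured by TaqMan qRT-PCR, normalized to ACTB, GAPDH, POLR2A; bidirectional fit versus DMSO.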

Read-out in assay [12]: Cytochrome P450 2C19 (Homo sapiens) (UniProt P33261)
The assay can be described thus: LTEA_HepaRG_CYP2C19: Life Technologies and Expression Analysis (LTEA) Assay for CYP2C19 using HepaRG (AID 2283482). The gist of the method: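 Differentiated HepaRG cells in serum-free induction medium exposed 48 h in duplicate, 8 concentrations from 100 uM by half-log steps in 0.5% DMSO. CYP2C19 mRNA measured by TaqMan qRT-PCR, normalized to ACTB, GAPDH, POLR2A. Bidirectional fit versus DMSO.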

Read-out in assay [13]: CYP2C8 (gene 1558)
The assay can be described thus: LTEA_HepaRG_CYP2C8: Life Technologies and Expression Analysis (LTEA) Assay for CYP2C8 using HepaRG (AID 2283483). The essentials: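 HepaRG (human liver line), 48 h chemical exposure, 8-pt half-log series from 100 uM, 0.5% DMSO vehicle. Readout: CYP2C8 transcript by qRT-PCR, housekeeping-normalized. Bidirectional fit vs DMSO baseline.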

Read-out in assay [14]: CYP2C9 (gene 1559)
Briefly: LTEA_HepaRG_CYP2C9: Life Technologies and Expression Analysis (LTEA) Assay for CYP2C9 using HepaRG (AID 2283484). The gist of the method: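 HepaRG, 48 h dosing, 8-pt half-log series, top 100 uM, 0.5% DMSO vehicle. Read-out: CYP2C9 transcript by TaqMan qRT-PCR, housekeeping-normalized (ACTB/GAPDH/POLR2A). Gain or loss fitted vs DMSO baseline.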

Read-out in assay [15]: CYP2E1 (gene 1571)
Briefly: LTEA_HepaRG_CYP2E1: Life Technologies and Expression Analysis (LTEA) Assay for CYP2E1 using HepaRG (AID 2283485). The gist of the method: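 CYP2E1 transcript measured by Fluidigm qRT-PCR against three housekeeping genes in human HepaRG cells treated 48 h (top 100 uM, half-log steps, 0.5% DMSO vehicle). Gain or loss fitted relative to DMSO baseline.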

Read-out in assay [16]: CYP4A11 (gene 1579)
The assay can be described thus: LTEA_HepaRG_CYP4A11: Life Technologies and Expression Analysis (LTEA) Assay for CYP4A11 using HepaRG (AID 2283486). The gist of the method: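 Differentiated HepaRG cells, 48 h after plating, exposed in duplicate for 48 h to 8 half-log concentrations up to 100 uM in 0.5% DMSO in serum-free induction medium. CYP4A11 mRNA measured by TaqMan qRT-PCR, normalized to ACTB, GAPDH and POLR2A.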

Read-out in assay [17]: Cytochrome P450 3A4 (Homo sapiens) (UniProt P08684)
Briefly: LTEA_HepaRG_CYP3A4: Life Technologies and Expression Analysis (LTEA) Assay for CYP3A4 using HepaRG (AID 2283487). The essentials:
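HepaRG, 48 h exposure, 8-pt CRC from 100 uM (half-log), 0.5% DMSO, duplicates; serum-free induction medium. Readout: CYP3A4 mRNA, qRT-PCR, ACTB/GAPDH/POLR2A normalization. Bidirectional fit vs DMSO.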

Read-out in assay [18]: DNA damage-inducible transcript 3 (DDIT3), DDIT3 (gene 1649)
Briefly: LTEA_HepaRG_DDIT3: Life Technologies and Expression Analysis (LTEA) Assay for DNA damage-inducible transcript 3 (DDIT3) using HepaRG (AID 2283488). The gist of the method:
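DDIT3 transcript was quantified by qRT-PCR with ACTB/GAPDH/POLR2A normalization after 48 h chemical treatment of differentiated HepaRG cells in 0.5% DMSO. Dosing was eight-point, half-log, top 100 uM, duplicate wells. Curves fitted bidirectionally versus DMSO.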

Read-out in assay [19]: Pro-epidermal growth factor (Homo sapiens) (UniProt P01133)
The assay can be described thus: LTEA_HepaRG_EGF: Life Technologies and Expression Analysis (LTEA) Assay for Epidermal growth factor (EGF) using HepaRG (AID 2283489). The gist of the method: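 HepaRG cells (~100,000/well, 48 h pre-culture) exposed in duplicate for 48 h in serum-free induction medium to 8 half-log concentrations up to 100 uM in 0.5% DMSO. EGF mRNA by qRT-PCR, normalized to ACTB/GAPDH/POLR2A; bidirectional fit versus DMSO.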

Read-out in assay [20]: Early growth response protein 1 (EGR1) transcription factor, EGR1 (gene 1958)
Briefly: LTEA_HepaRG_EGR1: Life Technologies and Expression Analysis (LTEA) Assay for Early growth response protein 1 (EGR1) transcription factor using HepaRG (AID 2283490). The essentials: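 HepaRG, 48 h exposure, 8-pt half-log series from 100 uM, 0.5% DMSO vehicle; EGR1 transcript by TaqMan qRT-PCR (Fluidigm array), housekeeping-normalized; bidirectional fit relative to DMSO baseline.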

The source made the active and inactive calls. How the source made its calls: active means hit-call score of the fitted dose curve at least 0.9, where 1 is the maximum; inactive means score below 0.9.

As usually defined, the AC50 is the concentration giving half of the maximal activity seen.

Cytochrome P450 3A4 (Homo sapiens), sequence (P08684 whole entry, looked up): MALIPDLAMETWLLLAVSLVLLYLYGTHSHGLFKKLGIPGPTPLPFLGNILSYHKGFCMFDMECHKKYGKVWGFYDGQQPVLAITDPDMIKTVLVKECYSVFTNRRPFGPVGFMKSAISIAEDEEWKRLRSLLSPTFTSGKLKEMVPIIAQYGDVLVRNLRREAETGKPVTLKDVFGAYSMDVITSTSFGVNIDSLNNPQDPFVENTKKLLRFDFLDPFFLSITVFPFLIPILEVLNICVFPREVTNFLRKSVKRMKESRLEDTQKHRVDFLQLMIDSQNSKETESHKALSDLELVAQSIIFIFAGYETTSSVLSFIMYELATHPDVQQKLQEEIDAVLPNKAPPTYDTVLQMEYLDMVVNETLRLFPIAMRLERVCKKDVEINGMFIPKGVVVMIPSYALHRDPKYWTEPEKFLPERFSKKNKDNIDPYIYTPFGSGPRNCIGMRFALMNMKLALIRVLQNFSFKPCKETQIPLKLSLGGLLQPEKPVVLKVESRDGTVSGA
Caspase-3 (Homo sapiens), sequence (P42574 whole entry, looked up): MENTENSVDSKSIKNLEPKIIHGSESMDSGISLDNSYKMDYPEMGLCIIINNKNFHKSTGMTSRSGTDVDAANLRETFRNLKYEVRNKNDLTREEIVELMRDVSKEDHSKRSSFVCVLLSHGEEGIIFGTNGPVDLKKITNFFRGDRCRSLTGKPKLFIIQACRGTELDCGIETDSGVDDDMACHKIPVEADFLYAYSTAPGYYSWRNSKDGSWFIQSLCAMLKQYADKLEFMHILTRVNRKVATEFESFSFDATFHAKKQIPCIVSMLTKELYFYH
Cytochrome P450 2C19 (Homo sapiens), sequence (P33261 whole entry, looked up): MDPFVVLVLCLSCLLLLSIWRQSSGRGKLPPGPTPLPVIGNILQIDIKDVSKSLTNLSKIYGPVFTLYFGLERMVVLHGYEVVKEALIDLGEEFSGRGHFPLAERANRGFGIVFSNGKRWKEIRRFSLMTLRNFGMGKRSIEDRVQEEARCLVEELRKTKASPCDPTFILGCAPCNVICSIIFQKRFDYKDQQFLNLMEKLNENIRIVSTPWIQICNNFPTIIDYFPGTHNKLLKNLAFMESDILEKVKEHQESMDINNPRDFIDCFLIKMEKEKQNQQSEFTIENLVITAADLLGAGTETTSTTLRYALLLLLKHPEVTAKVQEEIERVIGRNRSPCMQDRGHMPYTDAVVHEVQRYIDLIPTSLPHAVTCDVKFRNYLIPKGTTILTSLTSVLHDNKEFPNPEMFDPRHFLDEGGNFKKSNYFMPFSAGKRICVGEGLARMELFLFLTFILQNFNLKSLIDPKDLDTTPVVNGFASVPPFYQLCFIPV
Apoptosis regulator Bcl-2 (Homo sapiens), sequence (P10415 whole entry, looked up): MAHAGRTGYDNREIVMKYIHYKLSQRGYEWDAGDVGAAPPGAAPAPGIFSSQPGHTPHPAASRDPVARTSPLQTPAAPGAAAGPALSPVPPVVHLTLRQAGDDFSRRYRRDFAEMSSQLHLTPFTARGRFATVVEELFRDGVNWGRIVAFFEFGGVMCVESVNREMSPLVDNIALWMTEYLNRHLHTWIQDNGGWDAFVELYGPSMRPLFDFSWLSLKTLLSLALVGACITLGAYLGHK

As to `CCN(CC)CCNc1ccc(CNC=O)c2sc3ccc(OC)cc3c(=O)c12`, the concentration at half-maximal activity (AC50) in assay [1] is 76.7 µM (active); in [2], 11.5 µM (active); in [3] it was 21.9 µM (active); in assay [4], 12.4 µM (active); in [7] it was 72.7 µM (active); in [10], 50 µM (active). The concentration at half-maximal activity (AC50) is 7.58 µM (active) in assay [11]; 16.8 µM (active) in [14]; 12.8 µM (active) in [15]; 26 µM (active) in assay [16]; 50 µM (active) in assay [17]; 88.2 µM (active) in assay [20]. For the same compound, the outcome in assay [5], in assay [6], in assay [8], in assay [9], in [12] and in assay [13] was inactive. Also, the call in [18] and in assay [19] was inactive.

Consider `Oc1cc2ccccc2c2ccccc12`, for which the result in assay [1], in assay [2], in assay [3], in assay [4], in assay [5] and in assay [6] was inactive. Besides, the result in [7], in assay [8], in assay [10], in assay [11], in [12] and in [13] was inactive. Moreover, the compound was called inactive in [14], in assay [15], in assay [16], in [17], in assay [18] and in assay [19]. The compound was classed as inactive in [20]. Also, in [9], the concentration at half-maximal activity (AC50) is 22.4 µM (active).

For `O=C(O)Cc1cc(I)c(Oc2cc(I)c(O)c(I)c2)c(I)c1`, the AC50 is 45.7 µM (active) in [1]; 37.5 µM (active) in [2]; 57.7 µM (active) in assay [4]; 21.7 µM (active) in assay [5]; 0.0864 µM (active) in [9]; 56.7 µM (active) in assay [10]. In addition, the concentration at half-maximal activity (AC50) in assay [11] is 55.3 µM (active); in assay [12] it was 62.7 µM (active); in assay [13], 61.5 µM (active); in [14], 53.8 µM (active); in assay [15], 6.65 µM (active); in assay [16], 53.2 µM (active). The AC50 was 50.7 µM (active) in assay [17], 51.9 µM (active) in assay [18], 57.3 µM (active) in assay [19] and 51.6 µM (active) in assay [20]. The call in assay [3], in [6], in assay [7] and in assay [8] was inactive.

(Values after PubChem BioAssay (EPA / NIEHS).)
